Source: PubChem (several laboratories)
This is a sample that favours compounds with a hit; in the whole collection about 1.8% have one here.
PABP FP inh: PABP-poly(A) binding inhibition. P11940. PABP-poly(A) RNA binding, fluorescence polarization. calls only at 35 µM. hit rate 1% among 290,000. AID 2014;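 note: calls also rest on retests at 20 µM and on dose response follow-up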
eIF4H inh: inhibitors of RNA binding by human eIF4H | eIF4H fluorescence polarization binding assay | hit rate 0.94% among 290,000 | Q15056 | inhibition, % at 35 µM;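 note: calls also rest on retests at 20 µM and on dose response follow-up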
MEX-5 binding: C. elegans MEX-5 TCR-2 RNA binding activity; activity score (negative = inhibition of binding), % at 10 µM; AID 1832; hit rate 0.38% among 300,000; MEX-5/FITC-TCR2 RNA binding, fluorescence polarization; active compounds read low;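 active = inhibition past about -25% in most replicates, and total fluorescence under double the plate's negative control median, limit read from the data; inconclusive = replicates evenly split on the limit, or fluorescence at least double controls; inactive = too little inhibition in most replicates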;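 note: 0% = DMSO and -100% = 5 µM competing unlabeled TCR2 RNA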
MLLE-PAM2 inh: blocks PAM2 peptide binding to the PABP1 MLLE domain; GST-MLLE / FITC-PAM2 fluorescence polarization; P11940; hit rate 0.36% among 360,000; inhibition, % at 20 µM; AID 588489; in the data active = inhibition above about 35%, passing the limit was not always enough;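 note: plate controls were DMSO wells with GST-MLLE for no effect and wells lacking GST-MLLE protein for full effect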
EBV gp42 block: blocks Epstein-Barr virus glycoprotein 42 binding. Fluorescence polarization binding assay, mP read-out. Q1HVG2. inhibition, % (tested at 21.74 µM). hit rate 0.42% among 220,000; in the data active = inhibition above about 50%
Target sequence (Q1HVG2 whole entry, looked up): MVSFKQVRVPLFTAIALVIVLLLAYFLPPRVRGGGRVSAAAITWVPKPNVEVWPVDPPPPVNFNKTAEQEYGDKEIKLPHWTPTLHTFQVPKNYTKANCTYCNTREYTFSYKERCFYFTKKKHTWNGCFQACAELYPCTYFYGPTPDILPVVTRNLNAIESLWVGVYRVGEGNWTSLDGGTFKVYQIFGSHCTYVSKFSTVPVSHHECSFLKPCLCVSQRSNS
Numbers without * were called inactive; i = inactive; ? = inconclusive; / = not tested or not shown; + = active, no number; ! = not active in a repeat. Unless noted, the rule behind the calls is not given here.

SMILES	PABP FP inh	eIF4H inh	MEX-5 binding	MLLE-PAM2 inh	EBV gp42 block
COc1cc(CN2CCC(Oc3cc(C(=O)NC4CC4)ccc3OC)CC2)cc(OC)c1	i	-9	/	-6	/
O=C(/C=C/c1ccco1)N1CCN(c2ncccn2)CC1	i	44	0	68*	-15
CCOC(=O)c1c(N2C(=O)CC(Sc3ccccc3C(=O)O)C2=O)sc2c1CCCC2 (stereo not drawn)	i	-13	-2	49*	-16
COc1ccc(Cc2c(C(C)(C)C)nc3c(C)cc(Br)cn23)c(C)c1	/	/	/	47*	/
O=C(NCc1ccco1)/C(=C\c1cccs1)NC(=O)c1cccs1	i	5	0	-4	-6
CCN(CC)C(=O)/C(=C\c1ccc(Br)cc1)NC(=O)c1ccccc1OC	i	1	1	0	61*
O=C1C=CC(=O)N1c1ccc2ccccc2c1	/	/	/	35	/
O=S(=O)(c1ccc(NC(=S)NC23CC4CC(CC(C4)C2)C3)cc1)N1CCCCC1	/	/	/	28	/
CCOC(=O)c1c(-c2ccc(C)o2)csc1NC(=S)NC(=O)c1ccccc1Br	i	-2	-2	32	-6
O=C(Nc1ccc2c(c1)OCO2)c1cc2ncc(Br)cn2n1	+	54*	-2	-8	3
O=C1C(Cl)=C(N2CCOCC2)C(=O)N1CCc1ccccc1	i	1	-15	-5	-5
O=S(=O)([N-]c1nc2ccccc2nc1-[n+]1ccc(-c2ccncc2)cc1)c1ccccc1	i	?	-5	158	56*
CCCCN1CC(C)(C)[C@H](CC(=O)NC)C1=O	/	/	/	2	/
OC[C@@H]1CN(Cc2ccc(Cl)cc2)C[C@H](n2cnc3c(N4CCCC4)ncnc32)O1	/	/	/	5	/
CC1=NN(c2ccc(C)cc2)C(=O)/C1=C/c1ccc(-c2cc([N+](=O)[O-])ccc2O)o1	+	105*	0	-10	/
O=C1NC(=O)C(CC(=O)N(Cc2ccco2)C2(C(=O)NC3CCCC3)CCCCC2)N1 (stereo not drawn)	i	-3	1	14	2
CC1(C(=O)NS(=O)(=O)c2ccccc2Cl)CCN1C(=O)c1ccccc1CCc1ccccc1 (stereo not drawn)	/	/	/	-8	/
COc1ccccc1-c1cnc(C(O)c2ccc(Cl)cc2C)[nH]1 (stereo not drawn)	/	/	/	17	/
CC(=O)c1ccc(NC(=S)NC(=O)/C=C/c2ccco2)cc1	+	62*	-1	26	/
CCCc1nc2c3ccccc3ccn2c1Cc1cccc(F)c1	/	/	/	-22	/
O=C(O)CSCC(=O)N(Cc1ccccc1)c1nc(-c2ccccc2)c(-c2ccccc2)s1	i	74*	0	-1	/
CN(C(=O)c1cccc(COc2ccc(Cl)cc2Cl)c1)c1ccccc1	+	-9	/	-2	-4
O=C1N=C2SCCN2/C1=C\c1ccccc1Cl	i	-8	-1	39*	-20
CCC(=O)N1CCC1(C)C(=O)Nc1ccc(Cl)c(Cl)c1 (stereo not drawn)	/	/	/	-2	/
CCN1C/C(=C/c2sccc2C)c2nc3ccccc3c(C(=O)O)c2C1	+	72*	-9	17	-5
SMILES	PABP FP inh	eIF4H inh	MEX-5 binding	MLLE-PAM2 inh	EBV gp42 block
Cc1ccc(C(=O)N/C(=C\c2ccc(-c3ccccc3[N+](=O)[O-])o2)C(=O)NCCCN2CCOCC2)cc1	+	98*	-7	24	/
COC(=O)C1=C(C)N(c2ccc(C)c(C)c2)/C(=C/c2ccco2)C1=O	i	18*	-17	-23	5
C=CCN1C(=O)S/C(=C\c2ccc(N3CCOCC3)cc2C)C1=O	i	-10	-29*	-55	-41
CCOC(=O)C1=CCC(c2cccn2C(=O)OC(C)(C)C)N(S(=O)(=O)c2ccc(C)cc2)C1 (stereo not drawn)	/	/	/	-12	/
Cc1cc(NC(=O)COc2cccc3cccnc23)no1	i	18	-1	/	24
Cc1ccc(C(=O)Nc2ccccc2N2CCCC2)cc1	+	83*	2	-1	/
O=C(CSc1ccc(-c2ccco2)nn1)N1CCCC1	i	22	0	27	-9
CC1CCN(C(=O)CSc2nc(C3CC3)nc3ccccc23)CC1	i	-10	0	16	/
Cc1ccc(N=Cc2cccc(O)c2O)c(C)c1	+	99*	0	5	-17
CN1CCc2cc3c(c4c2[C@H]1[C@H](O)c1ccccc1-4)OCO3	i	109	-84*	68*	59*
CSc1ccc(CN2CCC2(C)C(=O)Nc2ccc3c(c2)OCO3)cc1 (stereo not drawn)	/	/	/	14	/
S=c1nc[nH]c2c1ncn2C1CCCO1 (stereo not drawn)	i	2	0	40*	-11
COCCCN1C(=O)C(CC(=O)NC(c2ccccc2)c2ccccc2)CC(C(=O)N2CCOCC2)=C1C (stereo not drawn)	/	/	/	-8	/
